Test results: PubChem BioAssay (Tox21)
A number with no mark means an inactive call. Inconclusive results are not listed. A call without a number means that no potency is given here. The source made the active and inactive calls. Unless noted, calls come from the whole dose curve; as a rule, active = well fitted curve in the direction sought with a large enough effect in the repeat runs; inconclusive = weak or mixed curves; inactive = no such curve, though single readings can be large; an effect the other way counts as inactive or inconclusive.

Experiments:
[1] = qHTS assay for small molecules that induce genotoxicity in human embryonic kidney cells expressing luciferase-tagged ATAD5 (AID 651632); note: nearly all actives have a fitted effect of over 15% in size
Procedure, shortened: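 Genotoxicity read-out via ATAD5-luciferase: HEK293T cells, 16 hr compound incubation at 37C, Amplite detection.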

[2] = qHTS assay for small molecules that induce genotoxicity in human embryonic kidney cells expressing luciferase-tagged ATAD5 - cell viability (AID 651634; calls by dose curve; note: nearly all actives have a fitted effect of over 25% in size; note: potency is the fitted concentration of half-maximal effect)
Procedure, shortened: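 Live-cell protease activity (CellTiter-Fluor, fluorescence) indicates viability. HEK293T cells with luciferase-tagged ATAD5; 15.5 hr compound treatment at 37C.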

[3] = qHTS assay for small molecule disruptors of the mitochondrial membrane potential (AID 720635); note: potency is the fitted concentration of half-maximal effect
Procedure, shortened: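 Mitochondrial membrane potential tracked with Mito-MPS dye, red aggregates (ex 540/em 590 nm) against green monomers (ex 490/em 535 nm). Compound treatment 1 hr at 37C, dye 30 min in HepG2.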

[4] = qHTS assay to test for compound auto fluorescence at 535 nm (green) in HepG2 cells (AID 720675)
[5] = qHTS assay to test for compound auto fluorescence at 460 nm (blue) in HEK293 cells (AID 720678)
Procedure, shortened: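 HEK293 cells (2,000 per well, medium with 10% dialyzed FBS) attached for 4-5 hr at 37C, then received compound and stood overnight at 37C, 5% CO2. Blue fluorescence was read at Ex/Em 405/460 nm and expressed relative to triamterene.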

[6] = qHTS assay to test for compound auto fluorescence at 590 nm (red) in HEK293 cells (AID 720679)
Procedure, shortened: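 HEK293 cells (2,000/well, medium with 10% dialyzed FBS) attached for 4-5 hr at 37C, received 23 nL compound and were incubated overnight at 37C, 5% CO2. Red fluorescence was then read at 540/590nm Ex/Em, referenced to Rose Bengal sodium.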

[7] = qHTS assay to test for compound auto fluorescence at 535 nm (green) in HEK293 cells (AID 720680)
[8] = qHTS assay to test for compound auto fluorescence at 460 nm (blue) in HEK293 cell free culture (AID 720681)
Procedure, shortened: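 Blue fluorescence (Ex 405/Em 460 nm, triamterene-equivalent) was read immediately after pin transfer of compound or DMSO into medium (DMEM, 10% FBS) without cells.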

[9] = qHTS assay to test for compound auto fluorescence at 535 nm (green) in HEK293 cell free culture (AID 720682)
Procedure, shortened: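 Green-label autofluorescence (485 nm excitation, 535 nm emission) measured on compound added to cell-free culture medium (DMEM, 10% FBS). Output is expressed relative to fluorescein.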

[10] = qHTS assay to test for compound auto fluorescence at 590 nm (red) in HEK293 cell free culture (AID 720683)
Procedure, shortened: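 Red-channel autofluorescence of compounds in culture medium (DMEM, 10% FBS), no cells, measured at 540/590 nm. Rose Bengal sodium is the reference fluorophore for equivalence.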

[11] = qHTS assay to test for compound auto fluorescence at 590 nm (red) in HepG2 cell free culture (AID 720684)
Procedure, shortened: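 Steps: dispense MEM/10% FBS medium, no cells; pin compound or DMSO vehicle; read red channel, Ex/Em 540/590 nm. Output given as Rose Bengal sodium equivalents.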

[12] = qHTS assay to test for compound auto fluorescence at 460 nm (blue) in HepG2 cell free culture (AID 720685)
Procedure, shortened: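 Compound (23 nL) or DMSO pinned into cell-free MEM with 10% FBS; blue fluorescence read at 405/460 nm excitation/emission, expressed as auto-fluorescence equivalency to triamterene.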

[13] = molecular target: Glucocorticoid receptor (Homo sapiens) (UniProt P04150); assay: qHTS assay to identify small molecule agonists of the glucocorticoid receptor (GR) signaling pathway (AID 720691; active = well fitted activation curve with a large enough effect in the signal ratio in the repeat runs, not every such curve was filed as active; the % refers to the signal ratio)
Procedure, shortened: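 Beta-lactamase reporter activity, read as fluorescence intensity, was measured in GR-bla HeLa cells exposed to compounds for 18 h at 37 C and then loaded with LiveBLAzer B/G FRET substrate for 2 h at room temperature.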

[14] = molecular target: Glucocorticoid receptor (Homo sapiens) (UniProt P04150); assay: qHTS assay to identify small molecule antagonists of the glucocorticoid receptor (GR) signaling pathway (AID 720692; active = well fitted inhibition curve with a large enough effect in the signal ratio in the repeat runs, not every such curve was filed as active; the % refers to the signal ratio; note: potency is the fitted concentration of half-maximal effect)
Procedure, shortened: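 Fluorescence from cleaved LiveBLAzer B/G FRET substrate reports GRE-driven beta-lactamase in HeLa cells; compounds are tested against 5 nM dexamethasone (final) over 18 h at 37 C, substrate incubation 2 h at room temperature.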

[15] = qHTS assay for small molecule disruptors of the mitochondrial membrane potential - cell viability (AID 720634; calls by dose curve; note: nearly all actives have a fitted effect of over 20% in size; note: potency is the fitted concentration of half-maximal effect)
Procedure, shortened: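 Human hepatoma HepG2 cells were treated for 1 hr with test chemicals, then given m-MPI dye and CellTiter-Glo. Cell viability reflects luminescence proportional to cellular ATP.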

[16] = qHTS assay to test for compound auto fluorescence at 590 nm (red) in HepG2 cells (AID 720674)
Procedure, shortened: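 Red autofluorescence (Ex/Em 540/590 nm, Rose Bengal sodium equivalents) was measured in HepG2 cells, 2,000 per well in MEM plus 10% FBS, plated overnight at 37 C. Readings were taken 1 hr after adding 23 nL compound or DMSO, at 37 C and 5% CO2.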

[17] = qHTS assay to test for compound auto fluorescence at 535 nm (green) in HepG2 cell free culture (AID 720686)
[18] = qHTS assay for small molecule agonists of the p53 signaling pathway - cell viability (AID 651633; calls by dose curve; note: nearly all actives have a fitted effect of over 30% in size; note: potency is the fitted concentration of half-maximal effect)
Procedure, shortened: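 Viability counter-read: CellTiter-Glo luminescence (30 min, room temperature) in the same p53RE-bla plates. These plates had been exposed to compounds for 16 h at 37 C.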

[19] = qHTS assay to test for compound auto fluorescence at 460 nm (blue) in HepG2 cells (AID 720687)
Procedure, shortened: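 Blue-channel autofluorescence (Ex/Em 405/460 nm, triamterene-equivalent) was measured after 1 hr compound exposure at 37 C, 5% CO2. Cells were HepG2, plated overnight at 37 C in MEM plus 10% FBS.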

Sequence of Glucocorticoid receptor (Homo sapiens) (P04150 whole entry, looked up): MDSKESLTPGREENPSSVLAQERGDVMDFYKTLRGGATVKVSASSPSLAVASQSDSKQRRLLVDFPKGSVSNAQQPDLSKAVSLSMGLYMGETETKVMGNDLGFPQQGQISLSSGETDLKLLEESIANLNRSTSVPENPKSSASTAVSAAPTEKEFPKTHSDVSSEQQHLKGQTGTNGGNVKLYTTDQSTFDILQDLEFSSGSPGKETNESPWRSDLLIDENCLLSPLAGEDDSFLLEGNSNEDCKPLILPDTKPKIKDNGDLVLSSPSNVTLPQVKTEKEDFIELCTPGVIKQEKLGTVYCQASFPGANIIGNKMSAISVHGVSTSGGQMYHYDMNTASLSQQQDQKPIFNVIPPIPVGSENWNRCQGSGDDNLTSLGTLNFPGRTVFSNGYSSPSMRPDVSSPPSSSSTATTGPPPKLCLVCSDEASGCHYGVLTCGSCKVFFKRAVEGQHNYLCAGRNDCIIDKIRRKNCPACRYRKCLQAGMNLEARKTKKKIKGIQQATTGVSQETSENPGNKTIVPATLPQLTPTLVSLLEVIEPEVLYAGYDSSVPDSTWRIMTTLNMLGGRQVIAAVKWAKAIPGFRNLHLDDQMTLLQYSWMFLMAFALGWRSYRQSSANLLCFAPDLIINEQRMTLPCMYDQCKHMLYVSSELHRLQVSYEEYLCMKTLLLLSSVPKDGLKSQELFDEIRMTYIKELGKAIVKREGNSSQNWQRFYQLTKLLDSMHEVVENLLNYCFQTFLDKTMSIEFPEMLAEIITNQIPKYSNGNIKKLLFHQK

Compound	Potency [1]	Potency [2]	Potency [3]	outcome [4]	Potency [5]	outcome [6]	outcome [7]	Potency [8]	outcome [9]	outcome [10]	outcome [11]	Potency [12]	Potency [13]	Potency [14]	Potency [15]	outcome [16]	outcome [17]	Potency [18]	Potency [19]
CC(CCc1ccc2c(c1)OCO2)NN (stereo not drawn)	inactive	inactive	inactive	inactive	inactive	inactive	inactive	inactive	inactive	inactive	inactive	inactive	inactive	inactive					
Nc1ccc(Cl)cc1[N+](=O)[O-]	inactive		53.9 µM (active)	inactive	inactive		inactive	inactive	inactive	inactive	inactive	inactive			inactive	inactive	inactive		
CC(C)c1nnc2ccc(-c3ocnc3-c3cc(F)ccc3F)cn12				inactive	inactive	inactive	inactive	inactive	inactive	inactive	inactive	inactive	inactive	inactive		inactive		inactive	inactive
COc1cc2c(N3CCN(C(=O)Nc4ccc(OC(C)C)cc4)CC3)ncnc2cc1OCCCN1CCCCC1		29.8 µM (active)	26.6 µM (active)	inactive	inactive	inactive	inactive	inactive	inactive	inactive	inactive	inactive	inactive		inactive	inactive	inactive	5.31 µM (active)	inactive
CCCC1C(CC)=CC(CC)=CN1c1ccccc1 (stereo not drawn)	inactive	inactive		inactive	inactive	inactive	inactive	inactive	inactive	inactive	inactive	inactive	inactive	49 µM (active)		inactive	inactive		inactive
COc1cc2ncnc(Nc3ccc(F)c(Cl)c3)c2cc1OCCCN1CCOCC1	inactive			inactive	inactive	inactive	inactive	inactive	inactive	inactive	inactive	inactive	inactive			inactive	inactive		
CCCCN(CCCC)C(=S)SSC(=S)N(CCCC)CCCC	inactive			inactive	inactive	inactive		inactive	inactive	inactive	inactive	inactive				inactive	inactive	inactive	inactive
Nc1ccc(C(=O)OCCCOC(=O)c2ccc(N)cc2)cc1			27.3 µM (active)	inactive	inactive	inactive		inactive	inactive	inactive	inactive	inactive	inactive	inactive	inactive		inactive	inactive	inactive
COCCOC(=O)C1=C(C)NC(C)=C(C(=O)OC/C=C/c2ccccc2)C1c1cccc([N+](=O)[O-])c1 (stereo not drawn)	inactive	inactive		inactive	inactive	inactive	inactive	inactive	inactive	inactive	inactive	inactive	inactive	10.7 µM (active)	9.44 µM (active)	inactive	inactive		inactive
Cc1ccc(Nc2nccc(N(C)c3ccc4c(C)n(C)nc4c3)n2)cc1S(N)(=O)=O	inactive		0.75 µM (active)	inactive	inactive		inactive	inactive	inactive	inactive	inactive	inactive			inactive	inactive	inactive		inactive
CCCc1c(OCCCOc2ccc(OCC(=O)O)cc2)ccc(C(C)=O)c1O	inactive			inactive	inactive	inactive	inactive	inactive	inactive	inactive	inactive	inactive	inactive						inactive
Cc1ccc(S(=O)(=O)NC2CCCCC2)cc1	inactive		21.5 µM (active)	inactive	inactive	inactive	inactive	inactive	inactive	inactive	inactive	inactive	inactive	inactive		inactive			inactive
